SMILES strings stand for the structures. Values joined by “and” are separate entries in the source; they are usually repeats but may differ in a detail not shown here. Equal entries are not always repeated. Compounds without any hit were thinned out: in the full panel of roughly 83,000, 20% have a hit.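 Cells were grown in 96-well plates and exposed to the test compound at a single concentration for 48 hours; results are reported as percent growth, with values below 10 considered active.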 Active and inactive are the calls of the source.

In one test the test system is A549/ATCC NSCLC. Put plainly: NCI-60 one-dose screen, 48 h (100 = growth as untreated, 0 = no growth, -100 = all killed). As to conditions: 10 µM unless noted.
As to `Cc1nnc(NS(=O)(=O)c2ccc(N=Nc3ccc(N)nc3N)cc2)s1`, the growth was 97.1% (inactive) and 112% (inactive). Same read-out and setting: for `CC[C@H](C)[C@H](NC(=O)[C@H](CCCCN)NC(=O)[C@H](CCCCN)NC(=O)[C@@H](NC(=O)[C@@H](NC(=O)[C@@H](N)Cc1cnc[nH]1)[C@@H](C)CC)[C@@H](C)CC)C(=O)N[C@@H](CCCNC(=N)N)C(=O)N[C@H](C(=O)N[C@@H](Cc1c[nH]c2ccccc12)C(=O)N[C@@H](Cc1ccc(O)cc1)C(=O)N[C@@H](CCCNC(=N)N)C(=O)N[C@@H](CCCCN)C(=O)N[C@@H](C)C(=O)N[C@@H](Cc1c[nH]c2ccccc12)C(=O)N[C@@H](Cc1cnc[nH]1)C(=O)N[C@H](C(=O)N[C@@H](CC(C)C)C(=O)NCC(=O)N[C@@H](CCCCN)C(=O)N[C@H](C(N)=O)C(C)C)C(C)C)[C@@H](C)O` the value was 39.2% (inactive). As for `O=S(=O)(Nc1cc(Sc2cccc3cccnc23)c(O)c2ccccc12)c1ccc(F)cc1`, the growth is 11.9% (inactive). Turning to `COc1ccc2c(c1)CCNC21C(=O)Nc2c(Br)cc(Br)cc21` (stereo not given), the growth is 99.2% (inactive).

In the case of `CCCn1nc(C(=O)N2CCCCC2)c2c1CCC(N1CCC(c3ccncc3)CC1)C2` (stereo not given), the growth was 102% (inactive). Same read-out and setting: for `C=C1C(=O)O[C@@H]2[C@H]3[C@H](COC(C)=O)[C@@H](OC(C)=O)C[C@H]3C(=C)[C@@H](O)C[C@@H]12` the value was 90.6% (inactive). As to `CC(=O)N1N=C(c2ccc(F)cc2)CC1c1sc(N(C)Cc2ccccc2)nc1Cl` (stereo not given), the growth was 88.6% (inactive). The same measure, in the same setting: to `O=C(/C=C/c1ccc([N+](=O)[O-])cc1)c1ccccc1` belongs 83.3% (inactive).

`COc1ccc(C(CC(=O)c2ccc3c(c2)OCO3)C(=O)O)cc1OC` (stereo not given): the growth was 92.6% (inactive) and 98% (inactive). As for `CCN1CCN(CC(=O)Nc2nc3ccc(NCc4ccc(C)cc4)cc3s2)CC1`, the growth was 73.4% (inactive). As to `Clc1cccc(Nc2ncnc3ccc(-c4cncc(-n5cnnn5)c4)cc23)c1`, the growth was 55.7% (inactive). On to `CCc1c2c(nc3ccc(OCc4ccc(B5OC(C)(C)C(C)(C)O5)cc4)cc13)-c1cc3c(c(=O)n1C2)COC(=O)[C@]3(O)CC`, for which the growth was 10.8% (inactive). Same read-out and setting: to `COc1ccc(/C=N\Nc2nc(SCC(C)C)nc(-c3ccc(OC)cc3)c2C#N)cc1` belongs 11.4% (inactive); to `COc1cc2nc3cc([N+](=O)[O-])ccc3c(NCCNCC(C)(C)O)c2cc1OC`, -9.76% (active).

Turning to `COc1ccc(C(=O)c2ccc(OC)c(OC)c2OC)cc1`, the growth was 47% (inactive) and 41.3% (inactive).

On to `N=C1/C(=C2\NC3C=CC=CC3S2)C(c2ccc(Cl)cc2)C2C(=O)N(c3ccccc3)C(=S)N12` (stereo not given), for which the growth is 100% (inactive).

On to `CC1=CC(C)(C)NC(=S)N1c1ccc(Cl)cc1`, for which the growth was 98% (inactive) and 104% (inactive).

For the compound `Cc1nn(-c2nc(-c3cc4ccccc4oc3=O)cs2)c(C)c1N=Nc1ccccc1`, the growth is 114% (inactive). Same read-out and setting: to `Cc1nc(Nc2ncc(C(=O)Nc3c(C)cccc3Cl)s2)cc(N2CCN(CCO)CC2)n1` belongs 25.1% (inactive) and 6.75% (active). Same read-out and setting: for `COc1ccc(-c2ccc(-c3ccc(C(=N)N)cn3)s2)cc1Cl` the value was -58.2% (active); for `CNC(=O)c1cc(Oc2ccc3nc(NC(=O)Nc4ccc(C(F)(F)F)cc4)sc3c2)ccn1`, 1.79% (active); for `COc1ccc(CCNC(=O)COc2cc3c(Nc4ccc(F)c(Cl)c4)ncnc3cc2OC)cc1OC`, 84.8% (inactive). Same read-out and setting: for `Cc1ccc(S(=O)(=O)Nc2cc(Sc3ccccc3)c(O)c3ccccc23)cc1` the value was 90.3% (inactive).

With `Nc1nc(Nc2cccnc2)sc1C(=O)c1ccccc1F`, the growth is 27% (inactive).

Regarding `O=C(Cn1cc(CN2CCN(c3ccnc4cc(Cl)ccc34)CC2)nn1)Nc1cccc([N+](=O)[O-])c1`, the growth was 84.8% (inactive). For the compound `CCOc1nc(-c2ccccc2)cc2c(O)c(C(=O)N/N=C/c3ccc(N(C)C)cc3)[nH]c(=O)c12`, the growth is 107% (inactive).

The subject of the next test is 786-0 renal. The test is described as above. Conditions: 10 µM unless noted.
On to `C=C[C@]1(C)C=C2CC[C@@H]3C(C)(C)C(=O)CC[C@@]3(C)[C@@H]2CC1`, for which the growth was 98.6% (inactive). Take `CN(C)CC1(C)Cc2ccsc2C1O` (stereo not given): the growth was 97.2% (inactive) and 94.9% (inactive). Same read-out and setting: for `CCN(CC)/C([O-])=c1\cccc\c1=C1\N=C(c2ccccc2)N=C1[n+]1ccc(-c2ccccc2)cc1` the value was 94.2% (inactive). Take `Cc1oc2c(Cc3ccc(NC(=O)c4ccc(Cl)cc4)cc3)ncnc2c1C(=O)NO`: the growth was 95% (inactive).

With `COc1cc(CNC(=O)CCCC/C=C/C(C)C)ccc1O`, the growth was 107% (inactive) and 101% (inactive). On the same count and under the same terms, to `CC1=C2[C@@H](CC1)[C@]1(C)O[C@@](C(C)C)(C[C@H]1OC(=O)CO)[C@H]2OC(=O)C1CC1c1ccccc1` (stereo not given in full) belongs 91.2% (inactive). As for `O=C1OCC2=C1C(c1cccc(C(F)(F)F)c1)c1cc3c(cc1N2CCO)CCC3` (stereo not given), the growth is 17% (inactive).

Take `COc1ccc(/C=N/C2=C(C#N)C(c3ccccc3)c3c(ccc4ccccc34)O2)cc1` (stereo not given): the growth was 29.2% (inactive). Still for that read-out and setting: to `O=C(CCl)N(O)c1ccc(/C=C/c2ccccc2)cc1` belongs 84% (inactive) and 78.3% (inactive); to `N#C/C(=C\c1ccc(Br)cc1)n1nnc2c(F)cccc21`, -13.5% (active).

For `O=C(/C=C/c1ccccc1)c1cccs1`, the growth was 89.5% (inactive) and 94.2% (inactive). The same measure, in the same setting: for `COc1ccc(Nc2nn3c(SCC(=O)c4ccc(C)cc4)nnc3s2)cc1` the value was 93.5% (inactive). With `CN(Cc1ccccc1)c1nc(Cl)c(C2CC(c3ccc4c(c3)OCO4)=NN2c2cc(Cl)cc(Cl)c2)s1` (stereo not given), the growth is 90% (inactive). For the compound `Cc1nnc(NS(=O)(=O)c2ccc(N=Nc3ccc(N)nc3N)cc2)s1`, the growth was 102% (inactive) and 99.8% (inactive).

As for `CC[C@H](C)[C@H](NC(=O)[C@H](CCCCN)NC(=O)[C@H](CCCCN)NC(=O)[C@@H](NC(=O)[C@@H](NC(=O)[C@@H](N)Cc1cnc[nH]1)[C@@H](C)CC)[C@@H](C)CC)C(=O)N[C@@H](CCCNC(=N)N)C(=O)N[C@H](C(=O)N[C@@H](Cc1c[nH]c2ccccc12)C(=O)N[C@@H](Cc1ccc(O)cc1)C(=O)N[C@@H](CCCNC(=N)N)C(=O)N[C@@H](CCCCN)C(=O)N[C@@H](C)C(=O)N[C@@H](Cc1c[nH]c2ccccc12)C(=O)N[C@@H](Cc1cnc[nH]1)C(=O)N[C@H](C(=O)N[C@@H](CC(C)C)C(=O)NCC(=O)N[C@@H](CCCCN)C(=O)N[C@H](C(N)=O)C(C)C)C(C)C)[C@@H](C)O`, the growth was -28.3% (active). Consider `O=S(=O)(Nc1cc(Sc2cccc3cccnc23)c(O)c2ccccc12)c1ccc(F)cc1`, for which the growth is 2.18% (active). On the same count and under the same terms, to `COc1ccc2c(c1)CCNC21C(=O)Nc2c(Br)cc(Br)cc21` (stereo not given) belongs 94.8% (inactive). On the same count and under the same terms, to `CCCn1nc(C(=O)N2CCCCC2)c2c1CCC(N1CCC(c3ccncc3)CC1)C2` (stereo not given) belongs 101% (inactive).

In the case of `C=C1C(=O)O[C@@H]2[C@H]3[C@H](COC(C)=O)[C@@H](OC(C)=O)C[C@H]3C(=C)[C@@H](O)C[C@@H]12`, the growth was 85.8% (inactive). Still for that read-out and setting: for `CC(=O)N1N=C(c2ccc(F)cc2)CC1c1sc(N(C)Cc2ccccc2)nc1Cl` (stereo not given) the value was 84.9% (inactive); for `O=C(/C=C/c1ccc([N+](=O)[O-])cc1)c1ccccc1`, 89.1% (inactive); for `COc1ccc(C(CC(=O)c2ccc3c(c2)OCO3)C(=O)O)cc1OC` (stereo not given), 111% (inactive) and 98.6% (inactive). Same read-out and setting: for `CCN1CCN(CC(=O)Nc2nc3ccc(NCc4ccc(C)cc4)cc3s2)CC1` the value was 68% (inactive); for `Clc1cccc(Nc2ncnc3ccc(-c4cncc(-n5cnnn5)c4)cc23)c1`, 42.9% (inactive).

For `CCc1c2c(nc3ccc(OCc4ccc(B5OC(C)(C)C(C)(C)O5)cc4)cc13)-c1cc3c(c(=O)n1C2)COC(=O)[C@]3(O)CC`, the growth was 10.6% (inactive). The same measure, in the same setting: to `COc1ccc(/C=N\Nc2nc(SCC(C)C)nc(-c3ccc(OC)cc3)c2C#N)cc1` belongs -48.2% (active); to `COc1cc2nc3cc([N+](=O)[O-])ccc3c(NCCNCC(C)(C)O)c2cc1OC`, 2.27% (active); to `COc1ccc(C(=O)c2ccc(OC)c(OC)c2OC)cc1`, 74% (inactive) and 46.1% (inactive). On the same count and under the same terms, to `N=C1/C(=C2\NC3C=CC=CC3S2)C(c2ccc(Cl)cc2)C2C(=O)N(c3ccccc3)C(=S)N12` (stereo not given) belongs 101% (inactive); to `CC1=CC(C)(C)NC(=S)N1c1ccc(Cl)cc1`, 99.8% (inactive) and 97.7% (inactive). On the same count and under the same terms, to `Cc1nn(-c2nc(-c3cc4ccccc4oc3=O)cs2)c(C)c1N=Nc1ccccc1` belongs 104% (inactive); to `Cc1nc(Nc2ncc(C(=O)Nc3c(C)cccc3Cl)s2)cc(N2CCN(CCO)CC2)n1`, 22.2% (inactive) and 9.13% (active). As for `COc1ccc(-c2ccc(-c3ccc(C(=N)N)cn3)s2)cc1Cl`, the growth was -61.3% (active).

`CNC(=O)c1cc(Oc2ccc3nc(NC(=O)Nc4ccc(C(F)(F)F)cc4)sc3c2)ccn1`: the growth is 35.4% (inactive). Turning to `COc1ccc(CCNC(=O)COc2cc3c(Nc4ccc(F)c(Cl)c4)ncnc3cc2OC)cc1OC`, the growth is 89.4% (inactive). Same read-out and setting: to `Cc1ccc(S(=O)(=O)Nc2cc(Sc3ccccc3)c(O)c3ccccc23)cc1` belongs 104% (inactive); to `Nc1nc(Nc2cccnc2)sc1C(=O)c1ccccc1F`, 18.2% (inactive); to `O=C(Cn1cc(CN2CCN(c3ccnc4cc(Cl)ccc34)CC2)nn1)Nc1cccc([N+](=O)[O-])c1`, 88% (inactive). The same measure, in the same setting: for `CCOc1nc(-c2ccccc2)cc2c(O)c(C(=O)N/N=C/c3ccc(N(C)C)cc3)[nH]c(=O)c12` the value was 112% (inactive).

(Values after PubChem BioAssay (NCI).)
